# Structures can show the parent of a compound that is named as a salt.
# Key:
# HCC1937 = experiment: relative cell viability, compound alone, vs DMSO (fraction of DMSO control); higher = less growth inhibition; conditions: 72 h
# MDA-MB-231 = experiment: as above; conditions: 72 h
# 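Further: viability read out with the CCK-8 kit in 96-well plates, screening a set of 303 compounds acting on lipid metabolism targets.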
compound,measurement,setting,value
COc1ccc(-n2c(SCCCN3C(=O)c4cccc5cccc(c45)C3=O)nnc2-c2ccncc2)cc1,relative cell viability,HCC1937,0.661
same,relative cell viability,MDA-MB-231,0.877
O=C(NNc1ccccc1)c1ccncc1 [PluriSln 1],relative cell viability,HCC1937,0.925
same,relative cell viability,MDA-MB-231,0.814
COC(=O)CN(c1ccc(CN(c2ccc(OCc3ccc(C)cc3)c(C(=O)OC)c2)S(=O)(=O)Cc2ccccc2)cc1)S(C)(=O)=O,relative cell viability,HCC1937,0.894
same,relative cell viability,MDA-MB-231,0.921
Fc1ccc(-c2c3cccc(C(F)(F)F)c3nn2Cc2ccc(F)cc2Cl)cc1,relative cell viability,HCC1937,1.11
same,relative cell viability,MDA-MB-231,0.816
CCCc1c(OCCCOc2ccc(OCC(=O)O)cc2)ccc(C(C)=O)c1O,relative cell viability,HCC1937,0.943
same,relative cell viability,MDA-MB-231,1.07
Cc1ccc(C)c(OCCCC(C)(C)C(=O)O)c1 [Gemfibrozil],relative cell viability,HCC1937,0.736
same,relative cell viability,MDA-MB-231,0.783
Cc1c(C)c2c(c(C)c1O)CCC(C)(COc1ccc(CC3SC(=O)NC3=O)cc1)O2 (stereo not drawn) [Troglitazone],relative cell viability,HCC1937,0.718
same,relative cell viability,MDA-MB-231,0.984
CN1CC(O)C2=C/C(=N/NC(N)=O)C(=O)C=C21 (stereo not drawn) [Carbazochrome],relative cell viability,HCC1937,0.793
same,relative cell viability,MDA-MB-231,0.871
CC(C)c1nc(N(C)S(C)(=O)=O)nc(-c2ccc(F)cc2)c1/C=C/[C@@H](O)C[C@@H](O)CC(=O)O [Rosuvastatin],relative cell viability,HCC1937,0.633
same,relative cell viability,MDA-MB-231,0.871
O=C(O)Cc1cccc(OCCCN(Cc2cccc(C(F)(F)F)c2Cl)CC(c2ccccc2)c2ccccc2)c1,relative cell viability,HCC1937,0.78
same,relative cell viability,MDA-MB-231,1.11
CC(c1cc2ccccc2s1)N(O)C(N)=O (stereo not drawn) [Zileuton],relative cell viability,HCC1937,1.21
same,relative cell viability,MDA-MB-231,0.906
C=CC[S+]([O-])C[C@H](N)C(=O)O (stereo partly drawn) [Alliin],relative cell viability,HCC1937,1
same,relative cell viability,MDA-MB-231,1.04
CC(C)CCC[C@@H](C)[C@H]1CC[C@H]2[C@@H]3CC=C4C[C@@H](O)CC[C@]4(C)[C@H]3CC[C@]12C [Cholesterol],relative cell viability,HCC1937,0.91
same,relative cell viability,MDA-MB-231,1.01
Cc1nc2c([nH]1)c(=O)n(C)c(=O)n2Cc1ccco1 [Furafylline],relative cell viability,HCC1937,0.721
same,relative cell viability,MDA-MB-231,0.924
COc1c(/C=C/C(=O)c2ccc(O)cc2)ccc(O)c1CC=C(C)C,relative cell viability,HCC1937,1.06
same,relative cell viability,MDA-MB-231,0.885
O=C(CCCCCCCC(=O)NCCO)NCCO [Adelmidrol],relative cell viability,HCC1937,1.16
same,relative cell viability,MDA-MB-231,1.04
"CCCCCCCCCCC#CC#CCCCCCCCCC(=O)O [10,12-Tricosadiynoic acid]",relative cell viability,HCC1937,0.712
same,relative cell viability,MDA-MB-231,0.911
COc1ccc2c(c1)CCC1C2CCC2(C)C(NCCCCCCN3C(=O)C=CC3=O)CCC12 (stereo not drawn),relative cell viability,HCC1937,0.699
same,relative cell viability,MDA-MB-231,0.806
O=C(O)c1cccnc1Nc1cccc(C(F)(F)F)c1 [Niflumic acid],relative cell viability,HCC1937,1.09
same,relative cell viability,MDA-MB-231,0.89
NC(=O)c1cnccn1 [Pyrazinamide],relative cell viability,HCC1937,0.654
same,relative cell viability,MDA-MB-231,0.841
O=C(O)c1c[nH]c2cc(Cl)c(-c3ccc(C4(O)CCC4)cc3)cc12,relative cell viability,HCC1937,0.958
same,relative cell viability,MDA-MB-231,0.914
Cc1cc(C)c(S(=O)(=O)N(CCc2cccc(Br)c2)Cc2ccc(-c3cccc(S(C)(=O)=O)c3)cc2)c(C)c1,relative cell viability,HCC1937,0.708
same,relative cell viability,MDA-MB-231,0.862
Cc1ccc(CN(CC(O)COc2cccc3[nH]ccc23)C(C)(C)C)cc1 (stereo not drawn),relative cell viability,HCC1937,0.994
same,relative cell viability,MDA-MB-231,0.988
c1ccc([C@H]2CN3CCSC3=N2)cc1 [Levamisole hydrochloride],relative cell viability,HCC1937,0.815
same,relative cell viability,MDA-MB-231,0.887
O=c1c(-c2ccc(O)cc2)coc2cc(O)ccc12 [Daidzein],relative cell viability,HCC1937,1.13
same,relative cell viability,MDA-MB-231,0.863
COc1cc(C(C)=O)ccc1O [Acetovanillone],relative cell viability,HCC1937,0.833
same,relative cell viability,MDA-MB-231,0.891
O=S(=O)(O)c1ccc2cc(N=Nc3cc(S(=O)(=O)O)c4cccnc4c3O)ccc2c1,relative cell viability,HCC1937,0.987
same,relative cell viability,MDA-MB-231,0.851
N=C(N)NCCC(=O)O [3-Guanidinopropionic Acid],relative cell viability,HCC1937,0.734
same,relative cell viability,MDA-MB-231,0.94
CC(C)(Oc1ccc(C2CC2(Cl)Cl)cc1)C(=O)O (stereo not drawn) [Ciprofibrate],relative cell viability,HCC1937,1.15
same,relative cell viability,MDA-MB-231,0.937
CC1(C)CC[C@]2(C(=O)O[C@@H]3O[C@H](CO)[C@@H](O)[C@H](O)[C@H]3O)CC[C@]3(C)C(=CC[C@@H]4[C@@]5(C)CC[C@H](O[C@@H]6O[C@H](C(=O)O)[C@@H](O)[C@H](O)[C@H]6O)C(C)(C)[C@@H]5CC[C@]43C)[C@@H]2C1 [Chikusetsusaponin IVa],relative cell viability,HCC1937,1.02
same,relative cell viability,MDA-MB-231,0.966
O=P(O)(O)OC(CO)CO [β-Glycerol phosphate disodium salt pentahydrate],relative cell viability,HCC1937,0.636
same,relative cell viability,MDA-MB-231,0.874
COc1ccc2c(c1)c(CC(=O)O)c(C)n2C(=O)c1ccc(Cl)cc1 [Indometacin],relative cell viability,HCC1937,1.28
same,relative cell viability,MDA-MB-231,0.842
Nc1ncnc2c1ncn2[C@@H]1O[C@H](COP(=O)(O)O)[C@@H](O)[C@H]1O [Adenosine 5'-monophosphate],relative cell viability,HCC1937,0.663
same,relative cell viability,MDA-MB-231,0.81
Nc1cccc(S(=O)(=O)N2CCCN(S(=O)(=O)c3ccc4c(c3)OCCO4)CC2)c1,relative cell viability,HCC1937,0.881
same,relative cell viability,MDA-MB-231,1.01

# Reference: the supplement of paper PMC9492666
